Source: PubChem BioAssay (National Center for Advancing Translational Sciences (NCATS))
RORgamma inh = blocks mouse ROR gamma transcriptional activity; 5.4% of 310,000 active; Drosophila S2 Gal4-RORgamma UAS-luciferase reporter, 20 h; Potency, µM (doses to about 53.6 µM), for the others: at the highest dose activity change, negative = inhibition, most hits filed as inhibitors; P51450; note: nearly all actives have a fitted effect of over 60% in size
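Stable Schneider cell line, Gal4 DNA-binding domain fused to ROR gamma, UAS-luciferase. Cmpd 1 hr RT → CuSO4 700 uM final → 20 hr RT → luciferase reagent 10 min → luminescence.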
DT40 TDP1 no CPT = qHTS for Inhibitors of human tyrosyl-DNA phosphodiesterase 1 (TDP1): qHTS in cells in absence of CPT | DT40 Tdp1-/- hTDP1 cells, no CPT, ATP luminescence, 48 h | Potency, µM (series often up to 46.2 µM), inactives show at the top dose activity change, negative = growth inhibition, usual class: inhibitors | 15% of 420,000 active | AID 686978, 2013; note: nearly all actives have a fitted effect of over 55% in size
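No-CPT arm: Tdp1-/-;hTDP1 DT40 cells (400/well) plus compounds, incubated ≥48 hr at 37 °C. Readout CellTiter-Glo luminescence.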
TDP1 inh = inhibitors of human tyrosyl-DNA phosphodiesterase TDP1. Q9NUW8. recombinant TDP1, AlphaScreen DNA substrate cleavage. Potency, µM (highest dose often 130 µM), for inactives: at the top dose activity change, negative = inhibition, usual class: inhibitors. 0.28% of 350,000 active. AID 485290; note: nearly all actives have a fitted effect of over 40% in size
Target sequence (Q9NUW8 whole entry, looked up): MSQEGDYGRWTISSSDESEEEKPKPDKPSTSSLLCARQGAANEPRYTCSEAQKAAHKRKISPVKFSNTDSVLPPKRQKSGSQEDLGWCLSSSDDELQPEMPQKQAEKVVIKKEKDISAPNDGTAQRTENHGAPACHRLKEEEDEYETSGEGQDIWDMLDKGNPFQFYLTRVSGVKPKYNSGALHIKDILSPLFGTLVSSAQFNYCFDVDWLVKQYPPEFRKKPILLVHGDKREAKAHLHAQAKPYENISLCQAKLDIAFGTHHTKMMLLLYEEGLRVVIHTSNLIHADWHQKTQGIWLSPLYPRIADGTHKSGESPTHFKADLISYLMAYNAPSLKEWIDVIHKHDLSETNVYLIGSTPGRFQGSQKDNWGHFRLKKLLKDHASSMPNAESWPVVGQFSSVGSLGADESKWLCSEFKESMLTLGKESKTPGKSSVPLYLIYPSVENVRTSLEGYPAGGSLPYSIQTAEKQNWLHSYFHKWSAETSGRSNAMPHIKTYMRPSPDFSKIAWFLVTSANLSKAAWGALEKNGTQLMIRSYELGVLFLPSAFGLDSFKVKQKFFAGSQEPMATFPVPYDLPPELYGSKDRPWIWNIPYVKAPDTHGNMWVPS
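Here, a 5' biotin and 3' phosphotyrosine-FITC DNA oligonucleotide reports Tdp1 activity: intact substrate bridges AlphaScreen beads, while cleavage leaves a 3' phosphate and drops signal. All incubations at room temperature.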
TDP1 cell CPT = DT40-hTDP1 cell growth loss with CPT | Potency, µM (doses to about 46.2 µM), without a hit: at the highest dose activity change, negative = growth inhibition, usual class: inhibitors | 12% of 420,000 active | chicken DT40 Tdp1-/-;hTDP1 cells + 20 nM CPT, ATP luminescence, 48 h; note: nearly all actives have a fitted effect of over 55% in size
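Chicken DT40 Tdp1-/- cells stably complemented with human TDP1 were seeded at 400 cells/well in medium containing 20 nM camptothecin, exposed to pin-transferred compounds, and grown at 37 °C for at least 48 hr. Viability was read as ATP luminescence.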
VP16 counter = Gal4-VP16 reporter inhibition counter-screen. Drosophila S2 Gal4-VP16 UAS-luciferase, luminescence, 20 h. Potency, µM (titrated, usually from 53.6 µM), without a hit: at the top dose activity, negative = inhibition, actives largely listed as inhibitors. AID 2546. 3.5% of 310,000 active;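 note: Gal4-VP16 expression switched on by copper sulfate through the metallothionein promoter; nearly all actives have a fitted effect of over 50% in size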
An asterisk follows results filed as active; u = inconclusive; x = no result given; [ ] = dose if it differs, or a comment. Shown are actives, neighbours in structure and some others; about 19% of the full set was active somewhere. Calls come from the whole dose curve; as a rule, active = well fitted curve in the direction sought with a large enough effect; inconclusive = small, poorly fitted or top-dose-only effect, or another doubt; inactive = no such curve, though single readings can be large; an effect the other way counts as inactive or inconclusive. % is set by controls: 0 for no effect and ±100 for the full control effect; potency is the fitted concentration of half-maximal effect.

SMILES	RORgamma inh	DT40 TDP1 no CPT	TDP1 inh	TDP1 cell CPT	VP16 counter
Cc1ccc(NC(=O)c2ccc(=O)[nH]n2)cc1S(=O)(=O)Nc1ccc(SC(F)F)cc1	x	18µM*	-18%	15µM*	x
Cc1cc(S(=O)(=O)N2CCCC(N(C)CCc3ccccn3)C2)c(C)cc1Cl (centres undefined)	-14%	21µM*	3%	21µM*	1%
CC1(c2cccc(Br)c2)NC(=O)N(CC(=O)NC2CCCCC2)C1=O (centres undefined)	x	0%	0%	-1%	x
CCCCOC(=O)Cn1c(=N)n(CCN2CCOCC2)c2ccccc21	x	-17%	x	9%	x
COc1cc(F)cc(-c2ccc3c(c2)c(C#Cc2ccsc2)c(-c2cc(OC)cc(OC)c2)n3C)c1	x	15µM*	1%	u	x
COc1ccc(S(=O)(=O)N2CCN(S(=O)(=O)c3ccc(OC)cc3)CC2)cc1	x	x	-1%	x	x
COC(=O)c1cc2cc(NS(=O)(=O)c3ccc(C)cc3)ccc2s1	u	-27%	0%	u	u
COc1ccc2cc(C(c3nnnn3CC3CCCO3)N3CCOCC3)c(=O)[nH]c2c1 (centres undefined)	-22%	-16%	1%	-7%	1%
C=CCn1c(SCC(=O)Nc2ccc3c(c2)OCO3)nnc1-c1ccccc1OC	34%	u	-2%	-11%	8%
Cc1ccc(NC(=O)Cn2c(=O)oc3cc(S(=O)(=O)N4CCCC4)ccc32)cc1F	x	-20%	0%	-21%	x
CC(=O)C1C(C)CC2C3CCC4CC(=O)CCC4(C)C3CCC21C (centres undefined)	x	21µM*	x	u	x
Cc1ccc(C(C)NC(=S)NC2CCCCC2)cc1C (centres undefined)	2.5µM*	x	1%	x	4µM*
O=c1[nH]c(CSc2ncnc3sccc23)nc2ccccc12	18%	-22%	5%	u	-22%
COc1cccc(C(=O)Nc2c(C(N)=O)oc3ccccc23)c1	u	16µM*	4%	u	4%
CCCCNC(=O)c1nc(C2CCN(S(=O)(=O)c3ccc(OC(F)(F)F)cc3)CC2)oc1-c1ccccc1	x	6.5µM*	x	7.3µM*	x
N#Cc1ccccc1Sc1ccccc1C(=O)NCC(c1ccco1)N1CCCC1 (centres undefined)	x	u	0%[0.505 µM]	23µM*	x
O=C(/C=C/c1ccco1)NCC(=O)N/N=C/c1ccccc1[N+](=O)[O-]	42%	u	5%	u	18%
CC1CCN(CC(CS(=O)(=O)c2ccc([N+](=O)[O-])cc2)N2CCC(C)CC2)CC1 (centres undefined)	-6%	2.3µM*	x	2.1µM*	-4%
O=S(=O)(c1ccccc1)c1nnn2c1nc(NC1CCN(Cc3ccccc3)CC1)c1cc(Cl)ccc12	-39%	4.1µM*	2%	7.3µM*	u
CCn1c(-c2ccco2)n[nH]c1=S	16µM*	-7%	x	-16%	u
Cc1cccc(N/C=C/C(=O)c2cccs2)c1C	10µM*	-24%	-4%	-13%	u
Cn1c(=O)oc2cc(S(=O)(=O)NCCCN3CCCC3=O)ccc21	5%	17%	7%	-3%	-23%
c1cc(C2CCN(Cc3nc(-c4ccc5c(c4)OCO5)no3)CC2)ccn1	-23%	12µM*	2%	21µM*	u
Cc1cccc(C(=O)N2CCc3cc(CNS(=O)(=O)c4ccc(F)c(Cl)c4)ccc32)c1	x	1.2µM*	0%	1.6µM*	x
CCOCCCNC(=O)c1c(-c2ccccc2)noc1C	-5%	1%	-1%	-3%	1%
SMILES	RORgamma inh	DT40 TDP1 no CPT	TDP1 inh	TDP1 cell CPT	VP16 counter
C[C@H](CO)N1C[C@H](C)[C@H](CN(C)Cc2ccc(C(=O)O)cc2)OCc2ccccc2-c2c(n(C)c3ccccc23)C1=O	x	u	x	-26%	x
O=c1[nH]/c(=C/c2ccc3c(c2)OCO3)c(=O)[nH]/c1=C\c1ccc2c(c1)OCO2	x	-27%	x	-5%	x
COCc1cc(C)nc(SCC[N+](C)(C)CC(=O)Nc2cccc(C(F)(F)F)c2)c1C#N	28%	u	9%	21µM*	13%
O=c1[nH]cnc2c1ccn2C1OC(CO)C(O)C1O (centres undefined)	x	0.15µM*	x	0.16µM*	x
COc1ccc(N/C(N)=N/c2nc(C)cc(C)n2)cc1	x	u	x	-21%	x
CCNS(=O)(=O)c1c(C)cc(N2CCCC2=O)cc1C	-9%	-20%	3%	-11%	-11%
CCOc1ccccc1CNC(=O)C1=C(C)C(=O)OC12CCN(C(C)=O)CC2	x	-10%	2%	4%	x
COc1ccc(/C=N/NC(=O)c2ccco2)cc1Cn1nc(C)c([N+](=O)[O-])c1C	-1%	18µM*	8%	u	-21%
CCOc1ccc(NC(=O)CS(=O)(=O)Cc2nc(-c3ccc(C)cc3)oc2C)cc1	x	-25%	9%	-5%	x
CCN(CC)S(=O)(=O)c1ccc(C(=O)Nc2ccc(Cc3ccncc3)cc2)cc1	5.6µM*	15µM*	-4%	16µM*	3.5µM*
Clc1ccc(/C=N/NC(=Nc2ccccc2)c2ccccn2)c(Cl)c1	13µM*	29µM*	7%	u	u
O=C(c1ccc(Cn2c(=S)[nH]c3cc4c(cc3c2=O)OCO4)cc1)N1CCN(c2ncccn2)CC1	u	x	5%	x	1%
Cc1cccc(C)c1NC(=S)NC(=O)c1ccc(Br)o1	3.2µM*	u	-4%	u	u
CC(C)NC(=O)CN(c1cccc(Br)c1)S(C)(=O)=O	-9%	-6%	0%	1%	-2%
Cc1cc(C)c(S(=O)(=O)NCC(c2cccnc2)N2CCN(Cc3ccccc3)CC2)c(C)c1 (centres undefined)	0%	u	4%	u	6%
O=S(=O)(c1ccc(Cl)cc1)c1nc(-c2cccs2)oc1N1CCCCC1	x	16µM*	1%	u	x
COc1cc(CN2CCC(C(=O)NC(c3ccc(F)cc3)c3ncccc3C)CC2)cc(OC)c1 (centres undefined)	x	u	x	23µM*	x
CN(C)CCNC(=S)NC1CCCCC1	-13%	0%	1%	-7%	1%
